Reference: article PMC6212790, “How bacterial xenogeneic silencer rok distinguishes foreign from self DNA in its resident genome”
The full ranking holds about 33,000 sequences; the median of “e-score” is about -0.037, and the highest 2% start at about 0.34. What follows is part of a selection rich in the highest values, with near analogues and random picks from the rest.

Target: T1, GST-Rok (full length) (Bacillus subtilis subsp. subtilis str. …, UniProt O34857 1-191)
T1 sequence: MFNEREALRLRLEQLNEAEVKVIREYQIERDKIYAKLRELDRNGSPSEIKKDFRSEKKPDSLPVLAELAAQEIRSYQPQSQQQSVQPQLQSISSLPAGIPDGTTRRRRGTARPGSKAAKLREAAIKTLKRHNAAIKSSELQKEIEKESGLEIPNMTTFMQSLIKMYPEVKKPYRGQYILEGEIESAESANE
Assay: protein binding microarray; Rok is a gene silencer of Bacillus subtilis; high values mean tight binding
Conditions: protein: recombinant; tags: GST (pTH5325, pDEST15-Magic modified); dsDNA, one strand shown
Outline: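 Each has a 25-mer constant primer and a 35-mer variable part from a de Bruijn sequence of order 10, covering every non-palindromic 8-mer at least 32 times (palindromic 16). Preference for each 8-mer is given as a rank-based, unitless enrichment score (E-score). Its range runs from 0.5 (most favored) to −0.5 (most disfavored).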

Point of comparison: CAAGGTCG, binding signal -0.126 E-score. Against it:
- AGTTTCCA — higher, 0.18 E-score
- TACGTATA — higher, 0.35 E-score
- CACGTATA — higher, 0.243 E-score
- GACGTATA — higher, 0.212 E-score
- TCTAGTCA — higher, 0.183 E-score
- GTATATAC — higher, 0.432 E-score
- CCATATAC — higher, 0.251 E-score
- ACATAACC — higher, 0.0404 E-score
- CTATATAC — higher, 0.341 E-score
- AGATATCC — higher, -0.0591 E-score
- ACATAACG — higher, 0.157 E-score
- AGATATCT — higher, 0.399 E-score
- CTCTATAC — higher, 0.033 E-score
- GCATATAC — higher, 0.268 E-score
- ACATAACT — higher, 0.347 E-score
- GGATATAC — higher, 0.317 E-score
- AGATATCA — higher, 0.127 E-score
- ATCTTTCG — higher, 0.109 E-score
- AAGGATCA — lower, -0.129 E-score
- CCTAAACC — lower, -0.152 E-score
- GCTGAAAA — lower, -0.146 E-score
- GTTCTTAA — higher, 0.122 E-score
- CAAAGCTC — higher, -0.0842 E-score
- TCGAAAAA — higher, -0.0412 E-score
- ACGTTAGA — higher, 0.156 E-score
- CAGGCATG — lower, -0.176 E-score
- AGATATAT — higher, 0.395 E-score
- AGATATAA — higher, 0.183 E-score
- AGATATAG — higher, 0.151 E-score
- ATATATAC — higher, 0.396 E-score
- ATATAAAT — higher, 0.422 E-score
- ACATATGG — higher, 0.168 E-score
- ACATATAC — higher, 0.289 E-score
- AGATATAC — higher, 0.238 E-score
- ATATAAAG — higher, 0.17 E-score
- ATATAAAC — higher, 0.262 E-score
- ACATATGA — higher, 0.069 E-score
- ACATATGT — higher, 0.401 E-score
- CAGACGAA — higher, -0.0357 E-score
- CGTCTAAA — higher, -0.027 E-score
- AGGCCTCA — lower, -0.155 E-score
- AAGTTGAT — higher, 0.0883 E-score
- CGGCAACA — higher, -0.0449 E-score
- CCTGTAAG — lower, -0.159 E-score
- AAGAATAA — higher, 0.183 E-score
- ACGTCACA — higher, -0.0872 E-score
- CAATGATG — higher, 0.161 E-score
- ACAATTCT — higher, 0.149 E-score
- ACCTATAT — higher, 0.301 E-score
- ATATACAT — higher, 0.302 E-score
- ATATATGC — higher, 0.338 E-score
- ACATATAG — higher, 0.193 E-score
- ACATATAA — higher, 0.329 E-score
- ACATATAT — higher, 0.378 E-score
- ATATATGG — higher, 0.299 E-score
- CTATATGC — higher, 0.185 E-score
- ATATATAT — higher, 0.471 E-score
- ACGGGTTC — higher, -0.114 E-score
- AACAGGCG — higher, -0.0571 E-score
- CTAATGAC — higher, -0.05 E-score
- GTATATAA — higher, 0.278 E-score
- ATATATAA — higher, 0.435 E-score
- TCATATAA — higher, 0.192 E-score
- CTCTATAA — higher, 0.0692 E-score
- ATATAAAA — higher, 0.288 E-score
- TAATATAA — higher, 0.236 E-score
- CTATAAAA — higher, 0.23 E-score
- CTATATAA — higher, 0.345 E-score
- TTATATAA — higher, 0.399 E-score
- CAACTGTG — higher, -0.0366 E-score
- CCTATGAA — higher, -0.0665 E-score
- GAAGAAAA — higher, -0.0942 E-score
- ATTGATCA — higher, 0.101 E-score
- ACAAACTA — higher, 0.383 E-score
- ACAAACTC — higher, 0.155 E-score
- CCAAACTA — higher, 0.364 E-score
- CCAAACTC — higher, -0.0373 E-score
- AAAAACTC — higher, 0.0197 E-score
- AAAAACTA — higher, 0.417 E-score
- AAAAACTT — higher, -0.0545 E-score
- CCAAACCA — higher, -0.0489 E-score
- ACAAACTG — higher, 0.127 E-score
- GAAAACTA — higher, 0.346 E-score
- GAAAACCA — higher, -0.118 E-score
- GAAAACTC — higher, -0.114 E-score
- GAAGAAGA — higher, -0.113 E-score
- CACGCTGA — lower, -0.189 E-score
- CATACCGC — higher, -0.0931 E-score
- CCGATTTC — lower, -0.187 E-score
- ACATAAAC — higher, 0.257 E-score
- AAAAGTTC — higher, 0.114 E-score
- ACGCAGTA — higher, 0.125 E-score
- AGGATTCA — higher, -0.117 E-score
- AACCAGCT — higher, -0.112 E-score
- CAAAACTA — higher, 0.383 E-score
- CAAAACTG — higher, -0.0906 E-score
- GCAAACCA — lower, -0.161 E-score
- TAAAACAA — higher, 0.203 E-score
- TAAAACGA — higher, 0.111 E-score
- GCAAACAA — lower, -0.152 E-score
- CAAAACTC — higher, 0.0709 E-score
- GCAAACTA — higher, 0.386 E-score
- TAAAACTA — higher, 0.375 E-score
- ATGGCTTA — higher, 0.0565 E-score
- AGAATTCA — higher, 0.0872 E-score
- ACCCTCGC — higher, -0.0467 E-score
- ATAACTTG — higher, 0.289 E-score
- GCATAGGC — higher, -0.0277 E-score
- ATCTATAG — higher, 0.313 E-score
- CCATATAG — higher, 0.0758 E-score
- ATATAGCA — higher, 0.213 E-score
- CTATATAG — higher, 0.402 E-score
- CTATAGAG — higher, 0.0607 E-score
- ATATAGCG — higher, 0.349 E-score
- ATATAGCC — higher, -0.000533 E-score
- ATATATAG — higher, 0.416 E-score
- ATATAGGG — higher, -0.0461 E-score
- AGTTATGG — higher, 0.209 E-score
- CAGCTAGA — higher, 0.0847 E-score
- AACTTCAC — higher, -0.0432 E-score
- CCTAACGA — higher, -0.117 E-score
- ATTTTGCC — higher, 0.0261 E-score
- GATCTGAA — higher, -0.0373 E-score
- CATGCCGA — higher, 0.0242 E-score
- ACTCTACC — higher, -0.0638 E-score
- AATCTACC — higher, 0.437 E-score
- GATCTAAC — higher, 0.12 E-score
- GATCTACC — higher, 0.382 E-score
- CATCTACC — higher, 0.291 E-score
- ACTCTACT — higher, 0.27 E-score
- AATCTACT — higher, 0.432 E-score
- AATCTAAC — higher, 0.189 E-score
- AATCTACG — higher, 0.311 E-score
- AGTTATTC — higher, 0.069 E-score
- ACCTTAAC — higher, -0.0118 E-score
- CATGGTAC — higher, 0.13 E-score
- GTTTAACA — higher, 0.108 E-score
- AATTCAGA — higher, 0.0748 E-score
- CACTCAAC — higher, -0.00301 E-score
- CAGCATTC — higher, 0.0234 E-score
- GTGGCTGA — higher, -0.0523 E-score
- AGAAAAAG — higher, 0.0648 E-score
- CTTTATAC — higher, 0.226 E-score
- ATTTATAG — higher, 0.398 E-score
- AGTTATAC — higher, 0.329 E-score
- ATTTATGG — higher, 0.218 E-score
- ATTTATTG — higher, 0.348 E-score
- ATTTATAC — higher, 0.356 E-score
- ATTTATTC — higher, 0.219 E-score
- ATTTATTA — higher, 0.312 E-score
- ATTTATAA — higher, 0.333 E-score
- CATTAGGC — lower, -0.146 E-score
- AGAGTGGA — higher, -0.109 E-score
- AACCAGAG — lower, -0.187 E-score
- CACTACCA — higher, 0.221 E-score
- AACTACCC — higher, 0.292 E-score
- GACTACCA — higher, 0.095 E-score
- AACTACCA — higher, 0.432 E-score
- AACTACCT — higher, 0.416 E-score
- ACCTACCT — higher, 0.271 E-score
- TGCTACCA — higher, 0.152 E-score
- CACTACCG — higher, 0.0654 E-score
- TCCTACCA — higher, 0.175 E-score
- AACTATCG — higher, 0.316 E-score
- TACTACCA — higher, 0.386 E-score
- AACTACCG — higher, 0.417 E-score
- GGACTCTA — lower, -0.165 E-score
- CTACAGGA — higher, -0.04 E-score
- ACAAGCCT — higher, -0.083 E-score
- CTCTCACA — lower, -0.156 E-score
- AGACGCAA — higher, -0.089 E-score
